# Results from PubChem BioAssay (Tox21).
# Records with an inconclusive call do not appear. Calls of active or inactive are those of the source. Calls come from the whole dose curve.
# Assay: qHTS assay to identify small molecule agonists or antagonists of the thyroid stimulating hormone receptor (TSHR) signaling pathway - wild type cell line counter screen (AID 1259384)
# Conditions: HEK293 wild type, cAMP HTRF counter-screen, active compounds read high; series mostly up to 92.4 µM
# Source text: U.S. Tox21 Program National Center for Advancing Translational Sciences [NCATS] NIH Chemical Genomics Center [NCGC] U.S. Environmental Protection Agency [EPA] National Institutes of Environmental Health Sciences [NIEHS] National Toxicology Program [NTP] U.S. Food and Drug Administration [FDA] Tox21 Assay Overview: TSHR is the receptor for thyrotropin (thyroid stimulating hormone or TSH), a member of the glycoprotein hormone family. TSH is released by the anterior pituitary gland and is the main regulator of thyroid gland growth and development. Upon binding circulating thyrotropin, a G-protein signal cascade activates adenylyl cyclase and […] cAMP concentration is increased. cAMP is a key second messenger involved extensively in cellular signal transduction pathways associated with the majority of G-protein coupled receptors (GPCRs). The activation of these GPCRs by neurotransmitters, lipids, nucleotides, peptides and hormones results in the activation or the inhibition of plasma membrane-bound adenylate cyclase through heterotrimeric G-proteins. A cell-based TSHR-Hek293 assay can be used to identify TSHR agonists. To eliminate the false positive compounds identified from screening a cell-based TSHR-Hek293 cell line, cAMP assay in a wild type Hek293 cells was used as a counter screening.
# Tox21 Assay Protocol Summary: Hek293 cells (wild type) were dispensed at 800 cells/4 uL/well in 1536-well white plates using a Multidrop dispenser. After the assay plates were incubated at a 37 C/5% CO2 incubator for 18 hrs, 23 nL of compounds dissolved in DMSO, positive controls or DMSO only was transferred to the assay plate by a pin tool, followed by 1 ul medium containing Ro20-1724. After 30 min of incubation at room temperature, 2.5 ul/well of cAMP-d2 and 2.5 ul/well of anti-cAMP-cryptate were added respectively into the assay plates using a Flying Reagent Dispenser. The plates were incubated at room temperature for 1 hr. The fluorescence intensity in the plates was measured using an Envision plate reader. Each test compound was measured at 15 concentrations and in triplicates.
# % is set by controls: 0 for no effect and ±100 for the full control effect.
SMILES,outcome,cAMP activity change
CC(C)(O)Cc1ccccc1,inactive,
O=C1CC2(CCCC2)CC(=O)N1,inactive,
OCc1ccccn1,inactive,
O=C(O)c1ccc[n+]([O-])c1,inactive,
CCC(C)(C)C1CCC(OC)CC1 (stereo not given),inactive,
CC(C)c1cccc(O)c1,inactive,
CC(=O)O[C@H](CC(=O)[O-])C[N+](C)(C)C,inactive,
COc1cccc(Br)c1,inactive,
C#CC(O)CCCCC (stereo not given),inactive,
CCN1CCCC1CNC(=O)c1cc(S(N)(=O)=O)ccc1OC (stereo not given),inactive,
COCCOC(=O)CC#N,inactive,
CC(C)CCCCCCN,inactive,
CC12CCC(CC1=O)C2(C)C (stereo not given),inactive,
CC(C)[N+](C)(C)CC(O)COc1cccc2ccccc12 (stereo not given),inactive,
NS(=O)(=O)c1cc(C2(O)NC(=O)c3ccccc32)ccc1Cl (stereo not given),inactive,
OCC(CO)(CO)COCC(CO)(CO)CO,inactive,
Nc1cc(N)cc(C(=O)O)c1,inactive,
O=S(=O)(c1cccc2cnccc12)N1CCCNCC1,inactive,
[O-][N+](=Nc1ccccc1)c1ccccc1,inactive,
CCn1cc(C(=O)O)c(=O)c2cc(F)c(N3CCN(C)CC3)cc21,,-4.11% [at 18.9 µM] (inactive)

SMILES,outcome,cAMP activity change
CCN1CCN(c2cc3c(cc2F)c(=O)c(C(=O)O)cn3C2CC2)CC1,inactive,
CC(=O)c1ccc(C)cc1,inactive,
C=CCOc1nc(OCC=C)nc(OCC=C)n1,inactive,
C#CC(O)C(CC)CCCC (stereo not given),inactive,
CCCCCCCCCCCCCCCCCC(=O)OCCCCCCCCCCCCCC(C)C,inactive,
CCCCCCCCCCCCI,inactive,
C=C(C)C1CC=C(C)C(O)C1 (stereo not given),inactive,
CC1=CCC2C(C1)C2(C)C (stereo not given),inactive,
CC(C)COC(=O)c1ccccc1O,inactive,
CC(C)CCCC(C)NCCC(C)C (stereo not given),inactive,
Cc1cc(C)cc(OCC2CNC(=O)O2)c1 (stereo not given),inactive,
Cc1onc(-c2ccccc2)c1-c1ccc(S(N)(=O)=O)cc1,inactive,
CCCCC1CCCCC(=O)O1 (stereo not given),inactive,
O=C(O)c1ccccc1S,inactive,
FC(F)(F)C(F)(F)C(F)(F)C(F)(F)C(F)(F)C(F)(F)C(F)(F)C(F)(F)C(F)(F)C(F)(F)F,,1.74% [at 8.39 µM] (inactive)
OC[C@H]1O[C@@H]2O[C@H]3[C@H](O)[C@@H](O)[C@@H](O[C@H]4[C@H](O)[C@@H](O)[C@@H](O[C@H]5[C@H](O)[C@@H](O)[C@@H](O[C@H]6[C@H](O)[C@@H](O)[C@@H](O[C@H]7[C@H](O)[C@@H](O)[C@@H](O[C@H]8[C@H](O)[C@@H](O)[C@@H](O[C@H]9[C@H](O)[C@@H](O)[C@@H](O[C@H]1[C@H](O)[C@H]2O)O[C@@H]9CO)O[C@@H]8CO)O[C@@H]7CO)O[C@@H]6CO)O[C@@H]5CO)O[C@@H]4CO)O[C@@H]3CO,inactive,
Nc1nc(F)nc2c1ncn2[C@@H]1O[C@H](CO)[C@@H](O)[C@@H]1O,inactive,
CCCCCCCCN(C)CCCCCCCC,inactive,
NC(=O)CCCCC1CCSS1 (stereo not given),inactive,
CC1=CC(C)C(C=O)C(C)C1 (stereo not given),inactive,
